# Measured values: PubChem BioAssay (NCATS)
# Inconclusive results are not listed. Where a call stands in place of a potency, no number is given. Active and inactive are the calls of the source. Unless noted, calls follow the shape of the full dose curve.
# Assays:
# [1] = biological target: Glucocorticoid receptor (Homo sapiens) (UniProt P04150); assay: qHTS assay for small molecule agonists of glucocorticoid receptor signaling (AID 588532; active = well fitted curve in the direction sought with a large enough effect in the signal ratio, with a control signal flat; the % refers to the signal ratio); conditions: HeLa MMTV-bla, beta-lactamase ratio, agonist, 18 h; stronger effect = higher value; percent of dexamethasone control, DMSO zero
# Sequence of Glucocorticoid receptor (Homo sapiens) (P04150 whole entry, looked up): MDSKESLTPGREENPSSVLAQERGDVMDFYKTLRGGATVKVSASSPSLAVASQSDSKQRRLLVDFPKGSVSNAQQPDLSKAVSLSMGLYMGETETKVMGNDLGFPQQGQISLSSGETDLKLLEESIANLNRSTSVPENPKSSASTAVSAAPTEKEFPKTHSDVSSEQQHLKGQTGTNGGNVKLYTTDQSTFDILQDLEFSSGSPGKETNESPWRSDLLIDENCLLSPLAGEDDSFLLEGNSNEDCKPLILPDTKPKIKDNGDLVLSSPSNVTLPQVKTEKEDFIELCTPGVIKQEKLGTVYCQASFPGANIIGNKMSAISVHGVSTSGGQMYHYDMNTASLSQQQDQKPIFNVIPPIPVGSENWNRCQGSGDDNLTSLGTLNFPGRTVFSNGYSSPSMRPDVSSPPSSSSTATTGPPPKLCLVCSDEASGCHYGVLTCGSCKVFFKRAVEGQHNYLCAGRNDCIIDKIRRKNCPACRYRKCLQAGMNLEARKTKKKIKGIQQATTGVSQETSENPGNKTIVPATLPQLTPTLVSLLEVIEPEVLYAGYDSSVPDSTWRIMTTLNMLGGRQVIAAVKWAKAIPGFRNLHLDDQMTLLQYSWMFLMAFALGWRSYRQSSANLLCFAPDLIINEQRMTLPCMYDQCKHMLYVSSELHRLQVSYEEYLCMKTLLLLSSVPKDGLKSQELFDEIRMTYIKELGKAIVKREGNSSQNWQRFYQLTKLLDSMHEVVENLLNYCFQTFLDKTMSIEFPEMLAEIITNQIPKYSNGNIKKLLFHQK
# Method in brief: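 Stimulation of a glucocorticoid response element-driven beta-lactamase gene was measured in HeLa cells. Responses were scaled between DMSO basal and 0.1 uM dexamethasone, then fitted for half-maximal stimulation.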
# [2] = biological target: Glucocorticoid receptor (Homo sapiens) (UniProt P04150); assay: qHTS assay for small molecule antagonists of glucocorticoid receptor signaling (AID 588533; active = well fitted inhibition curve with a large enough effect in the signal ratio, with a control signal flat, not every such curve was filed as active; the % refers to the signal ratio;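 also: cells stimulated with 2 nM dexamethasone as agonist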); conditions: HeLa MMTV-bla, GRE beta-lactamase ratio, antagonist mode, 18 h; series mostly up to 76.8 µM
# Method in brief: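 Antagonist-mode qHTS: compound titrations added to GRE-bla HeLa cells, then dexamethasone 2 nM final; 18 h, 37 C. CCF4 FRET fluorescence normalized to dexamethasone and DMSO; IC50 from Hill fit.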
# [3] = biological target: Peroxisome proliferator-activated receptor gamma (Homo sapiens) (UniProt P37231); assay: qHTS assay for small molecule agonists of peroxisome proliferator-activated receptor gamma signaling (AID 588536; active = well fitted curve in the direction sought with a large enough effect in the signal ratio, with a control signal flat, not every such curve was filed as active; the % refers to the signal ratio); conditions: HEK293 PPARg-UAS-bla, beta-lactamase ratio, 16 h, percent of rosiglitazone response, DMSO as zero; series mostly up to 76.7 µM
# Sequence of Peroxisome proliferator-activated receptor gamma (Homo sapiens) (P37231 whole entry, looked up): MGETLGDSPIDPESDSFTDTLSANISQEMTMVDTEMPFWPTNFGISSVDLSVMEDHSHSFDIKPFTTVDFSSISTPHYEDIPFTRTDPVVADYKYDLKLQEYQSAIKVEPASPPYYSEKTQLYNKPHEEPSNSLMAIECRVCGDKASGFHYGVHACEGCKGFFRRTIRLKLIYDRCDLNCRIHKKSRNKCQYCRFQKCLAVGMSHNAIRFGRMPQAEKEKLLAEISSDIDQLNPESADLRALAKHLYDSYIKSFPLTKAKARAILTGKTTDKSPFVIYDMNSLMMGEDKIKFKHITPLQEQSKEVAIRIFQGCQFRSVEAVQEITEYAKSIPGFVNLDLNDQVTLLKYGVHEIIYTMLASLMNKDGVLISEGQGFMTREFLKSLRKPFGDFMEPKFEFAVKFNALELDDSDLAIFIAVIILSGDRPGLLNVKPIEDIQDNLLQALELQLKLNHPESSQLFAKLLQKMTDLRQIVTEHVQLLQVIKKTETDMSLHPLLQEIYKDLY
# Method in brief: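 This is an agonist-mode beta-lactamase reporter assay in HEK293 PPAR-gamma-UAS-bla cells with 1% charcoal/dextran FBS. Compound titrations ran 16 h at 37 C before CCF4 detection. EC50 and efficacy are Hill fits scaled to 2 uM rosiglitazone (100%) and DMSO basal.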
# [4] = biological target: Vitamin D3 receptor (Homo sapiens) (UniProt P11473); assay: qHTS assay for small molecule agonists of vitamin D receptor signaling (AID 588543); conditions: HEK293T VDR-UAS-bla, beta-lactamase ratio, 16 h; series mostly up to 76.8 µM
# Sequence of Vitamin D3 receptor (Homo sapiens) (P11473 whole entry, looked up): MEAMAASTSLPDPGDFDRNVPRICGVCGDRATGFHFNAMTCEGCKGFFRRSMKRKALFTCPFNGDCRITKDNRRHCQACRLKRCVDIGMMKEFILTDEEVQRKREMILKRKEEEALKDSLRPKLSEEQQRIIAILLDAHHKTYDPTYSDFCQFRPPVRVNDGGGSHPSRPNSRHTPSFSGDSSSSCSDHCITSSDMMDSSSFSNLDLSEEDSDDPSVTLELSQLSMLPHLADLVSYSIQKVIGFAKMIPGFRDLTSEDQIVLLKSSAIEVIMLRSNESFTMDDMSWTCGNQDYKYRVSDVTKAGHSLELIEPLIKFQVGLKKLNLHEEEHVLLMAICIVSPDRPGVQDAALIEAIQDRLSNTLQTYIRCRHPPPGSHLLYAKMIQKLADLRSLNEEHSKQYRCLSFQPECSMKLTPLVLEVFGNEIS
# Method in brief: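 β-lactamase reporter, VDR-UAS-bla HEK293T, agonist mode. Cells plated 5 h at 37 °C, compound titration 16 h at 37 °C, CCF4 dye 2 h RT, ratio 460/530 nm. Hill fit → EC50, efficacy vs 50 nM 1α,25-(OH)2D3.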
# [5] = qHTS assay for small molecule agonists of retinoid X receptor alpha signaling (AID 588544); conditions: HEK293T RXRa-UAS-bla, beta-lactamase reporter, 18 h; 530 nm emission
# [6] = biological target: Retinoic acid receptor RXR-alpha (Homo sapiens) (UniProt P19793); assay: as above; conditions: HEK293T RXRa-UAS-bla, beta-lactamase reporter, 18 h; series mostly up to 76.7 µM
# Sequence of Retinoic acid receptor RXR-alpha (Homo sapiens) (P19793 whole entry, looked up): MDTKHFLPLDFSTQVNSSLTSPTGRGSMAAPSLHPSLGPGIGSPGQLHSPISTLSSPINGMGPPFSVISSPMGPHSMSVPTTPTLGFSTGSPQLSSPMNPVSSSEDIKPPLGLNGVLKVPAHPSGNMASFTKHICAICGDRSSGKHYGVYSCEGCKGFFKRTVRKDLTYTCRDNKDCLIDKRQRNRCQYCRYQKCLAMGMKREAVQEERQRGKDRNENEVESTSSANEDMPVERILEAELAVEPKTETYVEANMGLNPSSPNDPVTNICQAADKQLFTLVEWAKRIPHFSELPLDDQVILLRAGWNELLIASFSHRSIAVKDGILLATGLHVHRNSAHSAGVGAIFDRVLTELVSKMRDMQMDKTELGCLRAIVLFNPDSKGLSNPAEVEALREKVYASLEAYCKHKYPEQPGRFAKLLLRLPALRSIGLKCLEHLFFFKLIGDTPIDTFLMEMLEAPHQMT
# [7] = biological target: Thyroid hormone receptor beta (Homo sapiens) (UniProt P10828); assay: qHTS assay for small molecule agonists of thyroid hormone receptor beta signaling (AID 588545); conditions: TR-UAS-bla GripTite HEK 293, beta-lactamase ratio, agonist mode, 18 h, percent of T3 response, DMSO as zero; series mostly up to 76.7 µM
# Sequence of Thyroid hormone receptor beta (Homo sapiens) (P10828 whole entry, looked up): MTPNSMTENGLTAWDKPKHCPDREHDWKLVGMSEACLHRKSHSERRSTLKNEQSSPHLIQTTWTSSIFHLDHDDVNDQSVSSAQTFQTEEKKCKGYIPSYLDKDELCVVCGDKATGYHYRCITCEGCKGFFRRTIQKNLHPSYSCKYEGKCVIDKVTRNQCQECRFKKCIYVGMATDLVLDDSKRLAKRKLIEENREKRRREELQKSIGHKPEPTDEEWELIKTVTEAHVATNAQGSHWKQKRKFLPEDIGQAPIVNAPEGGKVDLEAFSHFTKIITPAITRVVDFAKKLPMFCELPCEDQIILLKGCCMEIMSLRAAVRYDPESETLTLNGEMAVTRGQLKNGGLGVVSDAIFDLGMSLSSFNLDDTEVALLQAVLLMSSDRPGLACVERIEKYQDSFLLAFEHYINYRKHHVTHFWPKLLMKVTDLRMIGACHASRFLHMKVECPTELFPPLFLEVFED
# Method in brief: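 Agonist activity was read as beta-lactamase CCF4 fluorescence (405 ex, 460/530 em), scaled between DMSO (0%) and 10 nM T3 (100%), then Hill-fitted for EC50 and efficacy. HEK 293 TR-UAS-bla cells in 2% charcoal/dextran FBS medium were exposed 18 h at 37 C.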
# [8] = qHTS assay for small molecule antagonists of retinoid X receptor alpha signaling (AID 588546; active = well fitted inhibition curve with a large enough effect in the signal ratio, with a control signal flat, not every such curve was filed as active; the % refers to the signal ratio;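 also: cells stimulated with 9-cis-retinoic acid as agonist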); conditions: HEK293T RXRa-UAS-bla, beta-lactamase ratio, antagonist mode; measured here: W530 green channel, cytotoxicity proxy
# Method in brief: (§1)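 Beta-lactamase reporter inhibition, read as CCF4 fluorescence ratio (ex 405, em 460/530 nm) after 2 h at RT. HEK293T UAS-bla cells, 2500/well, were stimulated with 9-cis-RA at 500 or 100 nM final alongside test compound for 18 h at 37 C.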
# [9] = biological target: Retinoic acid receptor RXR-alpha (Homo sapiens) (UniProt P19793); assay: as above; conditions: HEK293T RXRa-UAS-bla, beta-lactamase ratio, antagonist mode
# Method in brief: as §1
# [10] = biological target: Thyroid hormone receptor beta (Homo sapiens) (UniProt P10828); assay: qHTS assay for small molecule antagonists of thyroid hormone receptor beta signaling (AID 588547; active = well fitted inhibition curve with a large enough effect in the signal ratio, with a control signal flat, not every such curve was filed as active; the % refers to the signal ratio;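 also: cells stimulated with 0.4 nM T3 agonist during compound exposure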); conditions: TR-UAS-bla HEK293, beta-lactamase ratio, antagonist mode, 18 h
# Method in brief: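 TR-UAS-bla GripTite HEK293 cells in 2% charcoal/dextran FBS medium were preincubated 4 h at 37 C, given compound (0.59 nM to 92 uM) plus 0.4 nM T3 (final) for 18 h, then CCF4 for 2 h at RT; Hill fit gave IC50.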
# [11] = biological target: Voltage-gated inwardly rectifying potassium channel KCNH2 (Homo sapiens) (UniProt Q12809); assay: qHTS Assay for Small Molecule Inhibitors of the Human hERG Channel Activity (AID 588834; active = well fitted inhibition curve with a large enough effect;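 also: top concentration of the series differs between compounds; lower thallium flux fluorescence means stronger hERG block; nearly all actives have a fitted effect of over 50% in size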); conditions: U2OS BacMam hERG, FluxOR thallium flux fluorescence; series mostly up to 92.2 µM
# Sequence of Voltage-gated inwardly rectifying potassium channel KCNH2 (Homo sapiens) (Q12809 whole entry, looked up): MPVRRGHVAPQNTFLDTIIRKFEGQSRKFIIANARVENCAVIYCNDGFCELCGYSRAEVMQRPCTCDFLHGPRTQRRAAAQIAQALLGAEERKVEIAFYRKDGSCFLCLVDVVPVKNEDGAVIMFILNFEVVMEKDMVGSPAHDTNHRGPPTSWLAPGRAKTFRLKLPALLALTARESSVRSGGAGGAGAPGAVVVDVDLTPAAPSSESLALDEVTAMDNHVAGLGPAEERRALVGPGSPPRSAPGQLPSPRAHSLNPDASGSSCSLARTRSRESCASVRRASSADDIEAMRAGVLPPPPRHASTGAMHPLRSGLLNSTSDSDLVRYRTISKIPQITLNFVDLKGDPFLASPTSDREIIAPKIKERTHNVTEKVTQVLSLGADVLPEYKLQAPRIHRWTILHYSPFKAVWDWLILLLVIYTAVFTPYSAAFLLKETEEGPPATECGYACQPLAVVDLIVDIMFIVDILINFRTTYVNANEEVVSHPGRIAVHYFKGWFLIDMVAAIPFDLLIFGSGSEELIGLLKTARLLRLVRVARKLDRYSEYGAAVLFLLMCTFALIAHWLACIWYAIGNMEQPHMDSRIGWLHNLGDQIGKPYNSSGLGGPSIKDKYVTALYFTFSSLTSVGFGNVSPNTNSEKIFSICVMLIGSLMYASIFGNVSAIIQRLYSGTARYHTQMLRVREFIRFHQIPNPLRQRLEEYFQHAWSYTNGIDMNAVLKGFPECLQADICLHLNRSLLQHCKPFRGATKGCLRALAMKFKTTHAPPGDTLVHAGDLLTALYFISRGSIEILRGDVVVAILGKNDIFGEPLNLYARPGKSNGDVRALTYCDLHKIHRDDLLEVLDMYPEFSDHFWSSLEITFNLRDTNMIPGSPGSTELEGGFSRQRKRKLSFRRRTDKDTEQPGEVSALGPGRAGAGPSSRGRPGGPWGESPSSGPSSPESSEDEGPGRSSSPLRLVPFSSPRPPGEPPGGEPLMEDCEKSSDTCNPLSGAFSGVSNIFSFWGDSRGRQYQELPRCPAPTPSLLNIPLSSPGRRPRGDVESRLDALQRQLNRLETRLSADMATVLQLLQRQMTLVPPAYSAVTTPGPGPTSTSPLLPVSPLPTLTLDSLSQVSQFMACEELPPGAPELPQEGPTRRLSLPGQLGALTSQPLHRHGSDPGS
# Method in brief: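 Thallium-flux (FluxOR) read-out on FDSS: fluorescence read 10 s before and 2 min after stimulation buffer. hERG-BacMam-transduced U2OS cells, compound exposure about 10 min. AC50 by standard Hill equation.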
# [12] = qHTS assay for small molecule activators of the nuclear factor-kappa B (NF-kB) signaling pathway (AID 651749; active = well fitted activation curve with a large enough effect in the signal ratio; the % refers to the signal ratio); conditions: NF-kB-bla ME-180 cells, beta-lactamase FRET ratio, 16 h; stronger effect = higher value
# Method in brief: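 Human ME-180 cervical cells with an NF-kB-bla construct; compounds added via 23 nL pin transfer, DMSO as vehicle; incubation 16 hr. Reporter activity measured by FRET disruption.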
# [13] = qHTS assay for small molecule disruptors of the mitochondrial membrane potential - 1 hr assay (AID 651754); conditions: series mostly up to 92.2 µM; also: nearly all actives have a fitted effect of over 35% in size; also: potency is read from the fitted curve at half-maximal effect
# Method in brief: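 Loss of mitochondrial potential shifts the cationic dye from red mitochondrial aggregates to green cytoplasmic monomers. Cells (HepG2) are treated with compound for 1 hr before a 30 min dye incubation at 37C.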
# [14] = qHTS assay for small molecule antagonists of peroxisome proliferator-activated receptor delta signaling (AID 588535; active = well fitted inhibition curve with a large enough effect in the signal ratio, with a control signal flat, not every such curve was filed as active; the % refers to the signal ratio;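 as to max response: cells co-treated with a PPAR-delta agonist as stimulator during compound exposure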); conditions: HEK293T PPARd-UAS-bla, beta-lactamase FRET ratio, 18 h; 460 nm channel
# Method in brief: (§2)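 Inhibition of PPAR-delta response element-driven beta-lactamase expression is measured in HEK293T cells exposed to a compound titration series for 18 hrs at 37 C. Half-maximal inhibition comes from Hill equation fitting.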
# [15] = qHTS assay for small molecule agonists of the antioxidant response element (ARE) signaling pathway (AID 651741; active = well fitted activation curve with a large enough effect in the signal ratio; the % refers to the signal ratio; also: potency is read from the fitted curve at half-maximal effect); conditions: HepG2 ARE-bla reporter, beta-lactamase FRET ratio, 16 h; series mostly up to 96 µM
# Method in brief: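 Reporter: beta-lactamase under ARE, stably in HepG2. Exposure: 16 h, 37 C, compounds delivered in DMSO by pin tool after 5 h cell preincubation. Readout: FRET substrate fluorescence after 2 h at RT.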
# [16] = qHTS assay for small molecule activators of the p53 signaling pathway (AID 651743; active = well fitted activation curve with a large enough effect in the signal ratio, not every such curve was filed as active; the % refers to the signal ratio); conditions: HCT-116 p53RE-bla, beta-lactamase FRET ratio, 16 h; stronger effect = higher value
# Method in brief: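 Agonist-mode quantitative HTS in HCT-116 cells carrying a p53-response-element beta-lactamase reporter; 16 h compound treatment at 37 C, then FRET substrate loading for 2 h at room temperature and fluorescence read.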
# [17] = biological target: Vitamin D3 receptor (Homo sapiens) (UniProt P11473); assay: qHTS assay for small molecule antagonists of vitamin D receptor signaling (AID 588541); conditions: HEK293T VDR-UAS-bla, beta-lactamase ratio, antagonist mode; series mostly up to 76.7 µM;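 also: receptor activated by calcitriol during compound treatment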
# Method in brief: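 VDR-UAS-bla HEK293T cells (2000/well, 2% charcoal-stripped FBS) were treated with titrated compounds plus 1-alpha,25-dihydroxyvitamin D3 (50 nM or 3 nM final) for 16 h at 37 C. CCF4 beta-lactamase fluorescence was read; Hill fits gave IC50.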
# [18] = biological target: Peroxisome proliferator-activated receptor gamma (Homo sapiens) (UniProt P37231); assay: qHTS assay for small molecule antagonists of peroxisome proliferator-activated receptor gamma signaling (AID 588537; active = well fitted inhibition curve with a large enough effect in the signal ratio, with a control signal flat, not every such curve was filed as active; the % refers to the signal ratio;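 also: reporter cells co-stimulated with 50 nM rosiglitazone agonist during compound treatment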); conditions: HEK293 PPARg-UAS-bla, beta-lactamase ratio, antagonist mode; series mostly up to 76.8 µM
# Method in brief: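 Compounds are tested as concentration series for inhibition of rosiglitazone-driven (50 nM) reporter expression in GeneBLAzer PPAR-gamma-UAS-bla HEK293 cells. After 16 h at 37 C, CCF4 substrate is added for 2 h at room temperature and blue/green fluorescence is measured.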
# [19] = biological target: Peroxisome proliferator-activated receptor delta (Homo sapiens) (UniProt Q03181); assay: qHTS assay for small molecule antagonists of peroxisome proliferator-activated receptor delta signaling (AID 588535); conditions: HEK293T PPARd-UAS-bla, beta-lactamase FRET ratio, 18 h; series mostly up to 76.7 µM;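 as to max response: cells co-treated with a PPAR-delta agonist as stimulator during compound exposure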
# Sequence of Peroxisome proliferator-activated receptor delta (Homo sapiens) (Q03181 whole entry, looked up): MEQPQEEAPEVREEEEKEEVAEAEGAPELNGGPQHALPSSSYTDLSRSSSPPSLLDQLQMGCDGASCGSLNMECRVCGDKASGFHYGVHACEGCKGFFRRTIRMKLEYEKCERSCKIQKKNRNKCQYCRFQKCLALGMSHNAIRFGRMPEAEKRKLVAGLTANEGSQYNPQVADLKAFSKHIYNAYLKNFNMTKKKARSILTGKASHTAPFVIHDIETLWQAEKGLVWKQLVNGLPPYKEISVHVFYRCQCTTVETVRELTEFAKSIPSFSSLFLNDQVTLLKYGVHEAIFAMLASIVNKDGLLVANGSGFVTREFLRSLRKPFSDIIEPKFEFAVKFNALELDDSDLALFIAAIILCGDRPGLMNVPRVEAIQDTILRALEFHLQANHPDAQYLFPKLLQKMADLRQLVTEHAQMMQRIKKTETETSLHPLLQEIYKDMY
# Method in brief: as §2
SMILES,activation [1],outcome [2],outcome [3],outcome [4],max response [5] [%],outcome [6],outcome [7],max response [8] [%],max response [9],activity change % (negative = inhibition) [10],Potency [11],activation [12],Potency [13],max response [14] [%],Potency [15],activation [16],outcome [17],outcome [18],Potency [19]
CSc1ccc(C=O)cc1,-2.41% (inactive),inactive,inactive,inactive,-15.5,inactive,inactive,-1.24,1.67% (inactive),3.08% (inactive),inactive,0.0922% (inactive),inactive,–,–,–,–,–,–
Cc1ccc2ncccc2c1,6.61% (inactive),inactive,inactive,–,-4.8,inactive,–,-2.62,2.87% (inactive),1.73% (inactive),inactive,-1.62% (inactive),inactive,20.6,inactive,-3.29% (inactive),–,–,–
O=C(O)c1ccc(Cl)cc1Cl,-5.78% (inactive),inactive,inactive,inactive,-11.4,inactive,inactive,-6.82,2.21% (inactive),-8.73% (inactive),inactive,-0.499% (inactive),inactive,–,–,-4.73% (inactive),inactive,–,–
Oc1cccc(Nc2ccccc2)c1,-7.34% (inactive),inactive,inactive,–,-0.0784,inactive,inactive,–,–,–,inactive,0.49% (inactive),–,–,42.2 µM (active),–,–,–,–
C1CCC2OC2C1 (stereo not drawn),-6.07% (inactive),inactive,inactive,inactive,6.92,inactive,inactive,-13.8,6.91% (inactive),14.7% (inactive),inactive,–,inactive,38.4,inactive,–,inactive,–,–
Cc1cc(C2(c3cc(C)c(O)cc3C)OS(=O)(=O)c3ccccc32)c(C)cc1O,3.46% (inactive),inactive,inactive,–,-3.17,inactive,inactive,-12.4,–,-15% (inactive),inactive,–,inactive,–,–,-5.82% (inactive),–,–,–
Nc1cc(Cl)c([N+](=O)[O-])cc1O,-1.56% (inactive),inactive,–,–,-11.8,inactive,inactive,-8.58,-8.94% (inactive),14.2% (inactive),inactive,0.0071% (inactive),33.5 µM (active),–,8.41 µM (active),-0.259% (inactive),–,–,–
C=C(C)OC(C)=O,-3.17% (inactive),inactive,inactive,–,12.6,inactive,–,12.2,–,24.9% (inactive),inactive,-0.753% (inactive),inactive,–,inactive,-0.827% (inactive),inactive,–,–
Nc1ccc([N+](=O)[O-])c(N)c1,-8.8% (inactive),inactive,inactive,inactive,-12.6,inactive,inactive,-1.48,-8.62% (inactive),-0.546% (inactive),inactive,0.47% (inactive),–,–,–,-5.74% (inactive),–,inactive,–
OC1CCCC1,0.774% (inactive),inactive,inactive,inactive,-0.127,inactive,inactive,-8.22,5.18% (inactive),8.64% (inactive),inactive,1.54% (inactive),inactive,–,inactive,–,inactive,inactive,–
CCC1CO1 (stereo not drawn),-3% (inactive),inactive,inactive,–,-15.4,inactive,inactive,-10.7,-1.32% (inactive),-15.4% (inactive),inactive,-0.443% (inactive),inactive,-69.5,–,-2.66% (inactive),–,inactive,–
CC(C)CO,-3.71% (inactive),inactive,–,inactive,-16,inactive,inactive,-8.16,-7% (inactive),-17.4% (inactive),–,-1.15% (inactive),inactive,–,–,–,inactive,–,–
Cc1ccc(C)c([N+](=O)[O-])c1,-1.28% (inactive),–,inactive,inactive,-15.2,inactive,inactive,–,–,0.688% (inactive),inactive,0.199% (inactive),inactive,-7.2,–,–,–,inactive,inactive
Cc1cccc(C)c1,–,inactive,inactive,inactive,-8.44,inactive,inactive,-8.63,-1.87% (inactive),21.6% (inactive),inactive,–,inactive,-14.1,–,–,inactive,inactive,inactive
c1ccc2c(c1)Oc1ccccc1S2,–,inactive,–,inactive,-9.36,inactive,inactive,-7.12,5.17% (inactive),-3.93% (inactive),–,-0.203% (inactive),inactive,19.7,inactive,0.189% (inactive),inactive,–,inactive
